The values below come from PubChem BioAssay.

The nature of assay [1]: optical density shifts of acrAB sulA E. coli – strain DRC41, OD650, 48 h, E. coli filamentation inducer project, primary screen (AID 1152).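 Note: E. coli MC1000 strain DRC41 lacking acrAB efflux pump and sulA.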 The conditions noted are these: higher = more signal, called active from +8 up or from −8 down.
Assay [2] is described as follows: probe aLefty1 binding on compound microarray – biochemical, small-molecule microarray, 635/667 nm fluorescence, primary screen (AID 1153).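 Note: score merges spot fluorescence with signal-to-noise ratio from the scanned slide images.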 Conditions: higher = more signal.
Assay [3] can be described thus: plasmodial surface anion channel blockers, osmotic lysis – cell-based, P. falciparum Indochina, OD700, 1 h, primary screen (AID 1154). The conditions noted are these: P. falciparum Indochina infected RBC osmotic lysis, higher = more signal, called active from +8 up or from −8 down.
A short description of assay [4]: plasmodial surface anion channel blockers, osmotic lysis – cell-based, P. falciparum Indochina, OD700, 2 h, primary screen (AID 1155).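 Note: lysis reports solute entry through the parasite surface anion channel PSAC.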 Conditions: P. falciparum Indochina infected erythrocytes, higher = more signal, called active from +8 up or from −8 down.
Assay [5] in a line: changes in parasitized red cell lysis, either direction – P. falciparum Indochina, OD700, 3 h, PSAC antagonist project, primary screen (AID 1156). Conditions: P. falciparum-infected erythrocytes, osmotic lysis, higher = more signal, called active from +8 up or from −8 down.
A short description of assay [6]: plasmodial surface anion channel blockers, osmotic lysis – cell-based, P. falciparum Indochina, OD700, 18 h, primary screen (AID 1157). The conditions noted are these: P. falciparum Indochina infected erythrocytes, osmotic lysis OD700, 18 h; higher = more signal, called active from +8 up or from −8 down.
A short description of assay [7]: S6 kinase pathway phospho-S6 level changes – cell-based, A549, cytoblot, luminescence, serum-stimulated, primary screen (AID 1158).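 Note: serum-stimulated A549 lung adenocarcinoma cells; signal is phosphorylated S6 detected by cytoblot immunostaining with HRP secondary.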 The conditions noted are these: 5 h, higher = more signal.
Assay [8] deals with NADPH oxidase 2 (Homo sapiens) (UniProt P04839). Nature of the assay: compounds shifting NOX2 Amplex Red fluorescence – cell-based, HEK293-NOX2, PMA-stimulated, NOX inhibitor project, primary screen (AID 1159). Note: test concentration not given here. The conditions noted are these: 45 min, higher = more signal, called active from +8 up or from −8 down.
Assay [9] has as its target NADPH oxidase 4 (Homo sapiens) (UniProt Q9NPH5). Nature of the assay: compounds shifting NOX4 Amplex Red fluorescence – cell-based, HEK293-NOX4, tetracycline-induced, NOX inhibitor project, primary screen (AID 1160). The conditions noted are these: HEK293-NOX4, Amplex Red H2O2 fluorescence, 45 min; higher = more signal, called active from +8 up or from −8 down.
Assay [10] addresses NADPH oxidase 5 (Homo sapiens) (UniProt Q96PH1). Nature of the assay: compounds shifting NOX5 Amplex Red fluorescence – cell-based, HEK293-NOX5, NOX inhibitor project, primary screen (AID 1161). Conditions: HEK293-NOX5, ionomycin, 45 min, higher = more signal.
Assay [11] in a line: compound effects on lung adenocarcinoma cell viability – A549, calcein-AM fluorescence, 48 h, basal, profiling panel (AID 1162). Note: test concentration not given here. Conditions: higher = more signal.
The nature of assay [12]: compound effects on differentiated 3T3-L1 adipocyte viability – cell-based, 3T3-L1 adipocytes, calcein-AM fluorescence, 48 h, basal, profiling panel (AID 1163). Note: test concentration not given here. Conditions: 3T3-L1 adipocytes viability, higher = more signal.
The nature of assay [13]: compound effects on hepatocellular carcinoma cell viability – HepG2, calcein-AM fluorescence, 48 h, basal, profiling panel (AID 1164). Note: test concentration not given here. The conditions noted are these: higher = more signal.
Assay [14] is described as follows: compound effects on multiple myeloma cell viability – MM1S, calcein-AM fluorescence, 48 h, basal, profiling panel (AID 1165). Note: test concentration not given here. Conditions: higher = more signal.
Assay [15] is described as follows: calcein-AM signal in unstimulated myeloma cells – cell-based, calcein-AM fluorescence, 48 h, PK04 Diversity Set, profiling panel (AID 1166).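 Note: cells grown under basal conditions without added stimulus; test concentration not given here.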 Conditions: RPMI8226 myeloma viability, higher = more signal.
The nature of assay [16]: JC-1 mitochondrial signal, unstimulated HepG2 cells – cell-based, JC-1 fluorescence, 24 h, 100 nL compound, profiling panel (AID 1167). Note: test concentration not given here. Conditions: HepG2 mitochondrial potential, higher = more signal.
The nature of assay [17]: JC-1 mitochondrial signal, unstimulated adipocytes – cell-based, JC-1 fluorescence, 3T3-L1 adipocytes, 24 h, 100 nL compound, profiling panel (AID 1168). Note: test concentration not given here. The conditions noted are these: JC-1 mitochondrial fluorescence, higher = more signal, called active from +8 up or from −8 down.
Assay [18] in a line: JC-1 mitochondrial signal, unstimulated myeloma cells – cell-based, JC-1 fluorescence, RPMI8226, 24 h, 100 nL compound, profiling panel (AID 1169). Note: test concentration not given here. Conditions: JC-1 mitochondrial potential fluorescence, higher = more signal.
The nature of assay [19]: JC-1 mitochondrial signal, unstimulated MM1S myeloma – cell-based, JC-1 fluorescence, 24 h, 100 nL compound, profiling panel (AID 1170). Note: test concentration not given here. Conditions: MM1S mitochondrial potential, higher = more signal.
A short description of assay [20]: resazurin metabolic signal in A549 cells – cell-based, resazurin fluorescence, 24 h, PK04 Diversity Set, profiling panel (AID 1171). Note: test concentration not given here. The conditions noted are these: A549 viability, higher = more signal, called active from +8 up or from −8 down. For orientation: The colour change of resazurin is a common sign of viable cells or microbes.

Calls of active or inactive are those of the source.

Chain of NADPH oxidase 4 (Homo sapiens) (Q9NPH5 whole entry, looked up): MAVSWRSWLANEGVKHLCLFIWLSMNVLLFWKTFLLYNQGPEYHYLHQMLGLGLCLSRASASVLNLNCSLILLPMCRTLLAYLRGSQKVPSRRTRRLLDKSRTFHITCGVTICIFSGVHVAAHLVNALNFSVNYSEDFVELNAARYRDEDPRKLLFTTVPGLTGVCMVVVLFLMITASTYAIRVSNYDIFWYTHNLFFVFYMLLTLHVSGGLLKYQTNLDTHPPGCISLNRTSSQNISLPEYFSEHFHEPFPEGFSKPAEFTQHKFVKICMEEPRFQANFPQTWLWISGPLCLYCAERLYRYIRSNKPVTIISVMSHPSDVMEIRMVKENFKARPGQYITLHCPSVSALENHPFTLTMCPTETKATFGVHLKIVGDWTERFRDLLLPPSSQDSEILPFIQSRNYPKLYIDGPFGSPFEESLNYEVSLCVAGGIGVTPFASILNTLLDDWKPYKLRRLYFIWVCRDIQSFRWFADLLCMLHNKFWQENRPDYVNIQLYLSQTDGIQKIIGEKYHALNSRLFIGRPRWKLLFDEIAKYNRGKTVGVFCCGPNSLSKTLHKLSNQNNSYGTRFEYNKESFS
Chain of NADPH oxidase 2 (Homo sapiens) (P04839 whole entry, looked up): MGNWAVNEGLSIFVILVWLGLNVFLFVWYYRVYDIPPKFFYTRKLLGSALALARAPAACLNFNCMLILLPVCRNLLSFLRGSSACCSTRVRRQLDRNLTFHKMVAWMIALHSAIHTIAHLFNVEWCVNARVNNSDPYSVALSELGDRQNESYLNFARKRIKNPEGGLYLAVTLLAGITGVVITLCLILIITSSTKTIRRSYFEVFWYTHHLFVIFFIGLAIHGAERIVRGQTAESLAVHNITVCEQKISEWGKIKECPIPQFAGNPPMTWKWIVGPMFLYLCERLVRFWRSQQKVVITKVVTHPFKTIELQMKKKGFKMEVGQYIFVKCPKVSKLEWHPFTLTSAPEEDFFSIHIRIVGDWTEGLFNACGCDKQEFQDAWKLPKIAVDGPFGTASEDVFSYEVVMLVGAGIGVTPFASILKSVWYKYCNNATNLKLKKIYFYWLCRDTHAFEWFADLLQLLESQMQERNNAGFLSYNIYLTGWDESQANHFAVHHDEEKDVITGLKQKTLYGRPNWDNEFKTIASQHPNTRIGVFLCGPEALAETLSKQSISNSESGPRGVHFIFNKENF
Chain of NADPH oxidase 5 (Homo sapiens) (Q96PH1 whole entry, looked up): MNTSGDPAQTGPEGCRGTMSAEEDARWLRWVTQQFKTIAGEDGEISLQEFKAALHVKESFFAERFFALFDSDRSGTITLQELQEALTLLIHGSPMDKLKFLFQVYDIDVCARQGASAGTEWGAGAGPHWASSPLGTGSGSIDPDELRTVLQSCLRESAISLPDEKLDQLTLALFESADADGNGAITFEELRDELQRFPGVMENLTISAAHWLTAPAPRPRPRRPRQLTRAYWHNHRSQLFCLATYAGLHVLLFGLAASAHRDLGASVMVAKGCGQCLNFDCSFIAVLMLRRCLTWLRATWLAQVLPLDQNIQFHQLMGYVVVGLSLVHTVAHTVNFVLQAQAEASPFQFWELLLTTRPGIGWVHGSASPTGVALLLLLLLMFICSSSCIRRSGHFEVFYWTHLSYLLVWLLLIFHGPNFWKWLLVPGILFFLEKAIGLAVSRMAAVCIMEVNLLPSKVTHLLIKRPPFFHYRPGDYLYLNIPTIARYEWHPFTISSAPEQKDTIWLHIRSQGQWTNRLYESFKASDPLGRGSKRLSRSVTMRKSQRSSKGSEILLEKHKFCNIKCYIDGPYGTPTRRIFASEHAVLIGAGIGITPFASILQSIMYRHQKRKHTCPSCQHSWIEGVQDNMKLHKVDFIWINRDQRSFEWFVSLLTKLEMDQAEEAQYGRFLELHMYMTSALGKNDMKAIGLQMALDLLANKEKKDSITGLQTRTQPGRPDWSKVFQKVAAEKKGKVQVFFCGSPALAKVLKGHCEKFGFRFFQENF

Consider `CC1CC/C=C\[C@H]2OC34C=CCN(c5ccc6ccccc6c5)C(=O)[C@H]3N(C(C)CO)C(=O)[C@@H]4C2C(=O)O1` (stereo not given in full), for which the z-score was -0.114 (inactive) in assay [1]; 0.856 (inactive) in [3]; 0.222 (inactive) in assay [4]; 0.927 (inactive) in [5]; 0.233 (inactive) in assay [6]; -0.347 in assay [7]. In addition, the z-score is 0.995 (inactive) in assay [8]; -0.181 (inactive) in assay [9]; 1.58 in [10]; -0.326 in assay [11]; -4.43 in assay [12]; 1.05 in [13]. Moreover, the z-score in assay [14] is 1.6; in [15], -0.311; in assay [16] it was 0.333; in assay [17] it was 0.0486 (inactive); in assay [18], 0.195; in assay [19], -0.532. For the same compound, the z-score in [20] is -0.0299 (inactive). The same compound showed a composite z-score in assay [2] of -0.0933.

Turning to `C=CCOC(=O)[C@@H]1[C@H]2C(=O)O[C@H](c3ccccc3)[C@H](c3ccccc3)N2[C@H](c2ccc(OCCOC(=O)[C@H]3C[C@H]4C(=O)N5CCC[C@H]5C(=O)N4[C@H]3c3cccc(OCCO)c3)cc2)[C@@]12C(=O)Nc1ccc(I)cc12`, the z-score in assay [1] is -0.565 (inactive); in [3], 1.72 (inactive); in assay [4] it was 1.39 (inactive); in assay [5], -0.341 (inactive); in [6] it was 0.84 (inactive); in [7], -0.101. For the same compound, the z-score in [8] was 0.929 (inactive); in [9], 0.788 (inactive); in assay [10], 0.32; in assay [11] it was -0.302; in [12], -0.506; in [13] it was -0.28. Also, the z-score was 0.328 in assay [14]; -0.0082 in assay [15]; -2.08 in [16]; 0.667 (inactive) in assay [17]; -0.16 in assay [18]; -0.998 in [19]. The z-score in assay [20] was 0.0981 (inactive). The composite z-score in [2] was -0.101.

For `CC(C)C(=C=CC[C@H](O)c1ccccc1OCCO)C[C@H](O)c1cc(Cl)cc(Cl)c1O`, the z-score was -0.279 (inactive) in assay [1]; 19.5 (active) in [3]; 4.2 (inactive) in assay [4]; -0.25 (inactive) in [5]; 1.44 (inactive) in assay [6]; -0.383 in assay [7]. Besides, the z-score is -1.24 (inactive) in assay [8]; -1.67 (inactive) in [9]; -1.88 in assay [10]; 0.884 in assay [11]; 0.271 in assay [12]; 0.601 in assay [13]. Moreover, the z-score in assay [14] was -3.42; in assay [15], -3.2; in assay [16] it was -1.1; in assay [17], 0.427 (inactive); in assay [18], -0.788; in assay [19] it was -1.07. In addition, the z-score in [20] is -0.0216 (inactive). The composite z-score in [2] was found to be 0.199.

For `CC(C)c1nc2cc(Br)ccc2c(=O)o1`, the z-score in assay [1] is 0.537 (inactive); in assay [3], 2.79 (inactive); in assay [4] it was 0.153 (inactive); in assay [5], 0.958 (inactive); in assay [6], 0.303 (inactive); in assay [7], -0.228. Further, the z-score in assay [8] is -0.421 (inactive); in assay [9], -0.0107 (inactive); in assay [10], 0.118; in assay [11] it was -0.374; in assay [12], 0.124; in [13], -1.32. Also, the z-score in assay [14] is 0.345; in assay [15], -0.262; in assay [16] it was -0.0593; in assay [17], 0.316 (inactive); in assay [18] it was 0.593; in [19], -0.259. Besides, the z-score in assay [20] was 0.0924 (inactive). This compound also showed a composite z-score in [2] of 0.202.
